Bioassay records deposited in PubChem by National Center for Advancing Translational Sciences (NCATS).
Shown are actives, neighbours in structure and some others; about 4.7% of the full set was active somewhere.
TRHR ag = agonists of human TRH receptor; P34981; TRHR cells, calcium flux fluo-8, FDSS agonist mode; activation, % at 2 µM; hit rate 0.18% among 360,000; note: 0% is about no effect
Target sequence (P34981 whole entry, looked up): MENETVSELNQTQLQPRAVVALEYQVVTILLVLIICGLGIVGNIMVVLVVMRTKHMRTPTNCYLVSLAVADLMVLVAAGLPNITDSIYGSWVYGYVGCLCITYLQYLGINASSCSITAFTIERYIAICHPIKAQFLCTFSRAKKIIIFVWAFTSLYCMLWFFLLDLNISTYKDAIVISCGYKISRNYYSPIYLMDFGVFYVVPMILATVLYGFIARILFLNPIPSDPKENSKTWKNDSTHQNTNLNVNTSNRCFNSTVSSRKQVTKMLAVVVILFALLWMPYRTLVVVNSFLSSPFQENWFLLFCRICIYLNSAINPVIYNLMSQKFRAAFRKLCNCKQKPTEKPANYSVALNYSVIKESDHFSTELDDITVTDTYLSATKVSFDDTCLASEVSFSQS
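TRHR-expressing cells, plated overnight in medium with 10% serum, were loaded with fluo-8 calcium dye at room temperature. After a 10 s baseline, library compound was pin-added and calcium release was recorded kinetically (ex 480/em 530) as agonist response.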
D1 ag = activates the human D1 dopamine receptor. HEK293 T-REx D1 cells, calcium flux, agonist mode. activation, % at 2 µM. hit rate 1% among 360,000. P21728; note: 0% is about no effect
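Inducible HEK293 T-REx D1 cells, force-coupled to calcium signalling, were plated at 4000 cells/well with tetracycline and held overnight at 30 C. After no-wash calcium dye loading, compound-evoked calcium rise over 180 s flagged agonists.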
D1 antag = human D1 dopamine receptor antagonism; P21728; HEK293 TREx D1 cells, calcium flux, dopamine EC80; hits give low values; activity change, negative = inhibition, % at 10 µM; hit rate 3.2% among 360,000; AID 504652; in the data active = activity change below about -30%; note: % is set by controls: 0 for no effect and ±100 for the full control effect
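Inducible Hek293 Trex D1 cells (tetracycline, overnight, 30 C). Calcium dye 30–90 min RT. Antagonist mode: EC80 dopamine added after 180 s compound read.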
TRHR PAM = allosterically enhances the human TRH receptor. hit rate 0.66% among 360,000. enhancement, % at 2 µM. P34981. TRHR cells, fluo-8 calcium fluorescence, EC20 TRH enhancement. AID 493056; in the data active = enhancement above about 30%; note: 0% is about no effect
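Enhancer read-out: after compound pinning and an initial kinetic agonist-mode read, an EC20 of TRH (10 nM final) was injected and fluo-8 calcium signal (Ex 480/Em 530) followed at 1 s/cycle for 100 cycles in TRHR-expressing cells.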
D1 PAM = human D1 dopamine receptor positive modulation. P21728. potentiation, % at 10 µM. hit rate 0.036% among 360,000. AID 504651. HEK293 TREx D1 cells, calcium flux, dopamine EC20 potentiation; in the data active = potentiation above about 30%; note: 0% is about no effect
* = called active by the depositor; . = no result shown; ! = not active in a repeat. Cut-off read from the data, not from the text of the source, unless noted: active = activation above about 30%; inactive = the rest.

SMILES	TRHR ag	D1 ag	D1 antag	TRHR PAM	D1 PAM
CCCS(=O)(=O)c1nc(S(=O)(=O)c2ccc(C)cc2)c(N(C)Cc2ccccc2)s1	1.7	35.4*	-21.0	-7.3	-2.2
COc1ccc(-c2csc(/C(C#N)=C/Nc3ccc4c(c3)OCCO4)n2)cc1	-0.2	2.8	6.6	25.8	0.8
Cc1nn(C)c(C)c1N1C(=O)c2cccc3c(N)ccc(c23)C1=O	135.2*	355.5*	-27.2	22.1	6.5
Cc1ccc(CNC(=O)Cn2cc(S(=O)(=O)Cc3ccccc3F)c3ccccc32)cc1	-0.7	31.7*	-12.4	7.8	0.1
O=C(N/N=C/c1sc(=O)[nH]c1-[n+]1ccccc1)c1ccccc1[O-]	-1.3	-1.0	0.7	7.6	0.6
CCOc1ccc(-c2noc(CSc3nnc(Cc4ccccc4)n3-c3cccc(C)c3)n2)cc1	3.8	37.8*	-3.6	5.5	0.8
O=C(Nc1ccccc1Cc1ccccc1)c1ccccc1NS(=O)(=O)c1ccc(Cl)s1	1.7	28.3	-59.7*	-3.1	-6.6
COC(=O)C1(C)NC(c2ccc(O)cc2)C2C(=O)N(c3ccc(C)cc3)C(=O)C21 (stereo not given)	0.5	3.3	-42.2*	6.9	-5.9
COc1ccc(NC(=O)Nc2ccc3c(c2)N(C)C(=O)CS3)cc1OC	0.0	4.7	-18.1	5.7	-1.6
Cc1cc(C)c(C#N)c(SCc2nnc(-c3ccccc3[N+](=O)[O-])o2)n1	-0.3	38.5*	-4.2	-2.8	4.5
COc1ccc(NC(=O)N2CCCC(c3nc(-c4ccc(OC)cc4)no3)C2)cc1 (stereo not given)	-1.1	4.1	-13.8	-1.3	-2.6
Oc1ccc(C23CC4CC(CC(C4)C2)C3)cc1O	0.2	1.7	-6.2	-3.5	-4.0
CCOC(=O)CNC(=O)CSc1cn(CC(=O)N2CCCCCC2)c2ccccc12	-0.9	2.2	-3.5	2.9	-2.5
COc1cc(CN2CCN(CCCc3ccccc3)C(CCO)C2)cc(OC)c1O (stereo not given)	0.6	-0.7	9.1	2.8	0.3
COc1ccc(C(C)(C)C)cc1NC(=O)c1cc(S(=O)(=O)N(C)C)ccc1N1CCCC1	-0.5	4.0	-50.8*	-6.2	-9.3
CCN(CC)C(=O)c1ccc(Nc2nnc(C)c3ccccc23)cc1	-0.3	0.5	-3.9	2.6	-8.7
Cc1cccc(C(=O)OCc2cc(=O)n3nc(C4CC4)sc3n2)c1	0.5	8.1	-30.7*	9.0	-6.5
O=C(Nc1ccc2oc(-c3cccnc3)nc2c1)c1ccc(-c2cccc(Cl)c2)o1	0.2	-0.8	5.0	-11.2	0.7
CC(C)Cc1csc(NC(=O)c2ccccc2Cl)c1C(=O)O	-0.2	2.1	5.8	-0.3	2.4
COc1ccc(CNC(=O)c2cc(=O)c3cc(C)ccc3o2)cc1	-0.6	9.2	-36.2*	5.3	-1.9
COc1ccc(Cl)cc1NC(=O)c1cc(=O)c2cc(C)cc(C)c2o1	0.1	1.0	-7.8	-0.5	0.7
O=C(c1ccccc1)N1CCCc2ccccc21	-0.4	1.0	-2.4	0.6	-3.8
O=C(CN1CCN(Cc2ccccc2F)C1=O)NC1CCCC1	-0.4	10.9	-30.1*	-0.9	-2.1
CCn1cc2nc(SCc3cc(C)ccc3C)n(CCc3ccccc3)c(=O)c2n1	0.7	11.0	62.8	-14.9	9.1
O=C(Nc1ccc2c(c1)CCCN2C(=O)c1cccs1)c1c(F)cccc1F	-1.0	3.7	-18.5	-3.2	-7.0
SMILES	TRHR ag	D1 ag	D1 antag	TRHR PAM	D1 PAM
Cc1cc(Nc2ccccc2Cl)n2nc(-c3ccco3)nc2n1	-0.8	0.1	0.1	-2.2	-0.1
CCC(C)(C)NC(=O)C(OC(=O)c1ccco1)c1ccccc1F (stereo not given)	-0.5	0.9	-27.3	6.0	-4.5
Cc1ccccc1OCC(O)CN1CCN(CCN2C(=O)c3cccc4cccc(c34)C2=O)CC1 (stereo not given)	-0.7	-0.5	3.1	-1.8	-10.5
O=S(=O)(c1ccc2c(c1)CCCC2)N1CCNCC1	1.3	3.3	-23.1	0.2	-6.8
Cc1cc(Cl)ccc1OC(C)C(=O)NCCCn1ccnc1 (stereo not given)	0.2	7.4	-35.3*	-3.0	-8.6
CC1CCCN(CCCNC(=O)c2ccc3c(c2)N(Cc2ccc(Cl)cc2)C(=O)c2ccccc2S3(=O)=O)C1 (stereo not given)	4.0	60.2*	-34.6*	-7.0	-0.8
O=C1[C@H]2[C@@H](c3ccc(F)cc3)N3C(=O)N(c4ccc(Br)cc4)C(=O)[C@@]3(Cc3ccccc3)[C@H]2C(=O)N1C1CCCCC1	0.8	7.5	6.0	-1.1	0.6
NCC(c1ccc(Cl)cc1Cl)c1c[nH]c2ccccc12 (stereo not given)	1.2	41.0*	-11.3	-0.3	-3.0
O=C(Nc1ccc(F)c(F)c1)C1CCCN(S(=O)(=O)c2cccc3nonc23)C1 (stereo not given)	1.4	33.2*!	-13.0	-0.4	-9.3
CS(=O)(=O)c1ccccc1C(=O)Nc1ccccc1Cc1ccccc1	-0.5	0.2	3.7	-4.5	0.3
CC(=O)c1ccc(S(=O)(=O)N2CCN(c3nc(-c4cccnc4)nc4ccccc34)CC2)cc1	0.6	5.3	0.7	34.8*	.
Oc1ccc(C=NC2CCCCC2)cc1	-0.5	0.7	-35.1*	6.8	-8.2
CSCC(C)N1CCC(CO)(CCc2ccccc2)CC1 (stereo not given)	0.3	2.9	-5.0	-2.1	6.5
O=C(CSc1ccsc1[N+](=O)[O-])N1CCN(c2ccccc2)CC1	-0.6	0.1	-31.1*	-0.1	-9.6
CCCCNC(=O)CN1C(=O)NC2NC(=O)NC21 (stereo not given)	-0.6	0.4	-43.2*	6.3	-7.2
CN1CCc2cc(Cl)c(O)cc2[C@@H](c2ccccc2)C1	-0.2	-0.1	-88.9*	3.9	-3.2
CCCN1CCC(NC(=O)Nc2cc(Cl)ccc2OC)CC1	0.9	2.9	-0.8	-1.5	1.4
Cc1nc2c(cnn2-c2ccccc2)c(=O)[nH]1	1.1	0.4	-38.2*	5.0	-5.4
CCc1ccc(-n2c(=O)c3sc4ccccc4c3n(CC(=O)NC3CCCCC3)c2=O)cc1	0.3	-0.1	-24.4	-2.2	1.9
COc1ccc(/C(C)=N/NC(=O)c2nnn(-c3nonc3N)c2-c2cccs2)cc1	2.4	56.6*	5.6	3.3	9.4
S=C(Nc1ccccc1Cl)NC1CCN(Cc2ccccc2)CC1	1.1	14.5	0.5	6.1	-0.6
